Sampled rows, rich in hits. Any-hit rate of the full collection: about 3.3%.
14-3-3 Bad PPI: disrupts binding of bovine 14-3-3 zeta to phospho-Bad peptide; P63103; TR-FRET 14-3-3zeta/Dy647-pBad peptide displacement, 1 h; inhibition, % at 21.7 µM; actives 0.71% (n = 220,000); AID 781;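 active = inhibition above about 70%, limit read from the data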;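 note: 0% = full 14-3-3 plus peptide FRET controls and 100% = background without 14-3-3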
p47phox inh: p47phox (human) inhibition; p47phox/p22phox peptide binding, fluorescence polarization, 2 h; actives 0.53% (n = 220,000); inhibition, % at 24.7 µM;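 note: 0% = p47phox with labelled peptide and 100% = labelled peptide alone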
Target sequence (P14598 whole entry, looked up): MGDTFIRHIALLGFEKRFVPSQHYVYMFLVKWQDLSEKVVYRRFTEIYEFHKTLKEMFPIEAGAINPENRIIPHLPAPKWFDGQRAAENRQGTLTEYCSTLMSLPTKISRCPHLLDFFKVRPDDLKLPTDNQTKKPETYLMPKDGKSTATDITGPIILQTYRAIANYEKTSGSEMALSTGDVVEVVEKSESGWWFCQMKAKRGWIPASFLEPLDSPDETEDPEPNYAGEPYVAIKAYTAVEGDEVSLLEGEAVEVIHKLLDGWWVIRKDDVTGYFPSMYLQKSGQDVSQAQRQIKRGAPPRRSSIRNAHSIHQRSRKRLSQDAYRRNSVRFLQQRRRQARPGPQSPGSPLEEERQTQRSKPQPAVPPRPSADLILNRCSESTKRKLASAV
Mcl1 Bid PPI: disrupts binding of human Mcl-1 to Bid peptide; actives 0.97% (n = 220,000); Q07820; AID 1021; inhibition, % at 21.7 µM; TR-FRET Mcl-1/Bid-Dy647 peptide binding, 1536-well;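 active = compounds that cut the binding signal by more than half at the single screening dose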;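 note: His-tagged Mcl-1 with europium anti-His antibody binding Bid BH3 peptide; 0% = Mcl-1 plus peptide wells and 100% = peptide-only wells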
eIF4E 4G PPI: inhibitors of eIF4E and eIF4G interaction in translation initiation | TR-FRET eIF4E-eIF4GI(517-606) binding, 2 h | actives 0.37% (n = 220,000) | AID 782 | inhibition, % at 21.7 µM | P63073+Q04637;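 note: 0% = full FRET control wells and 100% = background wells lacking eIF4GI fragment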
Mcl1 Noxa PPI: disrupts binding of human Mcl-1 to Noxa peptide | Q07820 | TR-FRET Mcl-1/Noxa peptide binding, 2 h | inhibition, % at 21.7 µM | actives 1.5% (n = 220,000);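 active = compounds that cut the protein-peptide binding signal by more than 50% relative to plate controls in a single-dose test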;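 note: His-tagged Mcl-1 with rhodamine Noxa BH3 peptide and terbium anti-His antibody; 0% = Mcl-1 plus Noxa peptide wells and 100% = peptide-only wells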
Mcl-1 Bim block: human Bim-Mcl-1 interaction inhibition | Bead-based flow cytometry, Bim peptide-Mcl-1 binding | inhibition, % at 10 µM | actives 0.1% (n = 190,000) | AID 1009; in the data active = inhibition above about 40%;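 note: 0% = no compound tracer wells and 100% = peptide blocker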
* marks the source's active call; other numbers are inactive results; / = no result shown.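 Rule for the calls, unless noted: active = inhibition above about 30% (limit read from the data); inactive = the rest.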

SMILES	14-3-3 Bad PPI	p47phox inh	Mcl1 Bid PPI	eIF4E 4G PPI	Mcl1 Noxa PPI	Mcl-1 Bim block
CCOC(=O)C1CCN(c2c(NCCCN3CCN(Cc4ccccc4)CC3)c(=O)c2=O)CC1	-4.3	-3.9	52.4*	-2.4	15.9	0.0
C[C@@]12CCC=C[C@H]1[C@H](c1ccc(C(F)(F)F)cc1)N(Cc1ccccc1)C2=O	7.2	2.0	-66.7	1.6	2.5	/
CCN(CC)c1ccc(/C=C2/C(=O)ON=C2C)cc1	-3.5	-209.4	-54.1	2.6	-39.8	-3.0
CC1=C(C)CC(C(=O)Nc2ccc3c(c2)OCO3)C(C(=O)O)C1 (centres undefined)	-11.3	-10.6	-44.9	-2.4	10.9	0.0
COc1cc(NC(=O)c2cccs2)c(C(=O)OCC(=O)NCc2ccco2)cc1OC	7.0	-26.6	28.1	-8.9	63.4*	-3.0
CC1CCN(Cc2c(O)ccc3c(=O)c(-c4nc5ccccc5s4)c(N)oc23)CC1	0.5	-33.8	4.9	3.5	52.8*	3.0
Nc1cc(C(=O)N/N=C/c2cccc([N+](=O)[O-])c2)n[nH]c1=O	-3.4	-17.9	-55.2	1.0	20.4	/
N#Cc1c(-c2ccccc2)nc(-c2ccccc2)nc1N1CCOCC1	5.0	-16.7	50.9*	-0.9	23.8	-1.0
